Assay results taken from PubChem BioAssay (NCATS).
Inconclusive results are not listed. Activity calls are given as the source filed them. Calls come from the whole dose curve; as a rule, active = well fitted cell-killing curve with a large enough effect; inconclusive = small, poorly fitted or top-dose-only effect; inactive = flat fitted curve, though single readings scatter.

experiment: qHTS of pediatric cancer cell lines to identify multiple opportunities for drug repurposing: Primary screen for TC32 cells (AID 1347089); details: TC32 Ewing sarcoma viability, CellTiter-Glo luminescence, 48 h; series mostly up to 45.8 µM; activity change, negative = cytotoxic: at the top concentration; note: nearly all actives have a fitted effect of over 60% in size; for activity change, negative = cytotoxic: % is set by controls: 0 for no effect and ±100 for the full control effect
Outline: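 TC32 cells, 500-1,000/well in growth medium, compound-treated 48 h at 37 °C; viability from CellTiter-Glo luminescence. Primary screen: MIPE 11-point (0.78 nM–46 µM final), NPC 8-point (0.59 nM–46 µM final); confirmatory at 11-point dilutions.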
Potency is the fitted concentration of half-maximal effect.

Compound | activity change, negative = cytotoxic | Potency
C[C@]12CC[C@H]3[C@@H](CCC4=CC(=O)CC[C@@]43C)[C@H]1CC[C@H]2OC(=O)CCC1CCCC1 | 7.13% (inactive) | –
c1cc2c(cc1[C@H]1OC[C@H]3[C@H]1CO[C@H]3c1ccc3c(c1)OCO3)OCO2 | 6.19% (inactive) | –
CC(=O)O[C@@]12CO[C@H]1C[C@H](O)[C@@]1(C)C(=O)[C@H](O)C3=C(C)[C@@H](O)C[C@@](O)([C@@H](OC(=O)c4ccccc4)[C@@H]21)C3(C)C | – | 9300 nM (active)
C[C@@H]1CC[C@@]2(OC1)O[C@H]1C[C@H]3[C@@H]4CC=C5C[C@@H](O[C@@H]6O[C@H](CO)[C@@H](O[C@@H]7O[C@@H](C)[C@H](O)[C@@H](O)[C@@H]7O)[C@H](O)[C@@H]6O[C@@H]6O[C@@H](C)[C@H](O)[C@@H](O)[C@@H]6O)CC[C@]5(C)[C@@H]4CC[C@]3(C)[C@@H]1[C@H]2C | – | 13100 nM (active)
N#C[C@H](O[C@@H]1O[C@H](CO[C@@H]2O[C@H](CO)[C@H](O)[C@H](O)[C@H]2O)[C@H](O)[C@H](O)[C@H]1O)c1ccccc1 | -6.14% (inactive) | –
S=C(SSC(=S)N1CCCCC1)N1CCCCC1 | – | 938 nM (active)
CC(C)(O)C(=O)Nc1ccc([N+](=O)[O-])c(C(F)(F)F)c1 | 0% (inactive) | –
CC=C(C)C(=O)N[C@@H](c1ccccc1)[C@@H](O)C(=O)O[C@H]1C[C@@]2(O)[C@@H](OC(=O)c3ccccc3)[C@@H]3[C@]4(OC(C)=O)CO[C@@H]4C[C@H](O)[C@@]3(C)C(=O)[C@H](OC(C)=O)C(=C1C)C2(C)C | – | 1.3 nM (active)
COc1ccc(N(C(=O)Oc2c(C)cccc2C)c2ccnc(Nc3ccc(N4CCN(C)CC4)cc3)n2)c(OC)c1 | -8.3% (inactive) | –
CC(N[C@H]1C[C@H]1c1ccccc1)c1ccc2c(c1)OCCO2 (some centres not stated) | 4.57% (inactive) | –
COc1nn(CSP(=S)(OC)OC)c(=O)s1 | 1.36% [at 92.2 µM] (inactive) | –
O=C(N[C@@H](COc1ccc2[nH]c(=O)[nH]c2c1)c1ccccc1)c1cccn(Cc2ccc(F)c(F)c2)c1=O | -10.7% (inactive) | –
CC(=O)Nc1ccc(OC[C@](C)(O)C(=O)Nc2ccc([N+](=O)[O-])c(C(F)(F)F)c2)cc1 | 2.97% (inactive) | –
CC(C)[C@H]1C(=O)N[C@H](CO)Cc2c[nH]c3cccc(c23)N1C | 3.01% (inactive) | –
C[C@@]12OC(=O)[C@]1([C@@H](O)[C@@H]1C=CCCC1)NC(=O)[C@H]2CCCl | – | 7390 nM (active)
CC(=Cc1csc(C)n1)[C@@H]1C[C@H]2O[C@]2(C)CCC[C@H](C)[C@@H](O)[C@@H](C)C(=O)C(C)(C)[C@@H](O)CC(=O)O1 | – | 3.7 nM (active)
CC[C@@H]1[C@@H](C)O[C@@](O)([C@@H](C)[C@H](O)[C@H](C)[C@H]2OC(=O)C=CC=C[C@@H](C)[C@@H]([C@@H](C)[C@@H](O)[C@H](C)[C@@]3(O)C[C@H](O[C@H]4C[C@H](O)[C@H](O)[C@H](C)O4)[C@H](CC)[C@@H](C)O3)OC(=O)C=CC=C[C@@H]2C)C[C@H]1O[C@H]1C[C@H](O)[C@H](O)[C@H](C)O1 | – | 18600 nM (active)
CC(=O)[O][Hg][c]1ccccc1 | – | 1870 nM (active)
Cc1ccccc1-n1c(Cn2cnc3c(N)ncnc32)nc2cccc(C)c2c1=O | – | 1310 nM (active)
CCOC(=O)Nc1ccc(NCc2ccc(F)cc2)cc1N | 7.36% (inactive) | –
O=S(=O)(F)Cc1ccccc1 | 19.2% (inactive) | –
COc1ccc2c(c1)[C@]13CCCCC1C(C2)N(C)CC3 (some centres not stated) | 11.4% (inactive) | –
O=C(Oc1ccc([N+](=O)[O-])cc1)N1CCN(Cc2cccc(Oc3ccccc3)c2)CC1 | 5.54% (inactive) | –
Clc1ccccc1C(c1ccccc1)(c1ccccc1)n1cccn1 | 4.78% (inactive) | –
CC1=C(O)C(=O)C=C2C1=CC=C1[C@@]2(C)CC[C@@]2(C)[C@@H]3C[C@](C)(C(=O)O)CC[C@]3(C)CC[C@]12C | – | 7390 nM (active)
COc1cc([C@@H]2c3cc4c(cc3[C@@H](O)C3COC(=O)C32)OCO4)cc(OC)c1O (some centres not stated) | – | 370 nM (active)
CC(C)(O)C=CC(=O)[C@](C)(O)[C@H]1[C@H](O)C[C@]2(C)[C@@H]3CC=C4[C@@H](C=C(O)C(=O)C4(C)C)[C@]3(C)C(=O)C[C@@]12C | – | 1310 nM (active)
CCOC(=O)c1c(C(C#N)=CN)c2ccc(Cl)c(Cl)c2n1C | 4.11% (inactive) | –

experiment: qHTS of pediatric cancer cell lines to identify multiple opportunities for drug repurposing: Primary screen for DAOY cells (AID 1347090); details: DAOY medulloblastoma viability, CellTiter-Glo luminescence, 48 h; series mostly up to 46 µM; activity change, negative = cytotoxic: at the top concentration; note: nearly all actives have a fitted effect of over 55% in size;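 for activity change, negative = cytotoxic: plate controls were DMSO for no effect and bortezomib for full effect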
Outline: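 Viability measured as metabolically active cells via CellTiter-Glo luminescence following 48 hours of compound exposure, 11-point dilutions in confirmatory testing. 500-1,000 cells/well plated 5 hours before dosing; controls were DMSO and 2.3 µM bortezomib.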

Compound | activity change, negative = cytotoxic | Potency
C[C@]12CC[C@H]3[C@@H](CCC4=CC(=O)CC[C@@]43C)[C@H]1CC[C@H]2OC(=O)CCC1CCCC1 | -5.64% (inactive) | –
c1cc2c(cc1[C@H]1OC[C@H]3[C@H]1CO[C@H]3c1ccc3c(c1)OCO3)OCO2 | -6.29% (inactive) | –
CC(C)(O)C(=O)Nc1ccc([N+](=O)[O-])c(C(F)(F)F)c1 | – | 18700 nM (active)
CC=C(C)C(=O)N[C@@H](c1ccccc1)[C@@H](O)C(=O)O[C@H]1C[C@@]2(O)[C@@H](OC(=O)c3ccccc3)[C@@H]3[C@]4(OC(C)=O)CO[C@@H]4C[C@H](O)[C@@]3(C)C(=O)[C@H](OC(C)=O)C(=C1C)C2(C)C | – | 3.7 nM (active)
CC(N[C@H]1C[C@H]1c1ccccc1)c1ccc2c(c1)OCCO2 (some centres not stated) | -5.91% (inactive) | –
CC(=O)Nc1ccc(OC[C@](C)(O)C(=O)Nc2ccc([N+](=O)[O-])c(C(F)(F)F)c2)cc1 | -9.43% (inactive) | –
CO/C=C(/C(=O)OC)c1ccccc1Oc1cc(Oc2ccccc2C#N)ncn1 | – | 9690 nM (active)
N=c1c2c(-c3ccccc3)c(-c3ccccc3)n(Cc3ccccc3)c2ncn1C1CCC(O)CC1 (configuration not stated) | -14.9% (inactive) | –
CC[C@@H]1[C@@H](C)O[C@@](O)([C@@H](C)[C@H](O)[C@H](C)[C@H]2OC(=O)C=CC=C[C@@H](C)[C@@H]([C@@H](C)[C@@H](O)[C@H](C)[C@@]3(O)C[C@H](O[C@H]4C[C@H](O)[C@H](O)[C@H](C)O4)[C@H](CC)[C@@H](C)O3)OC(=O)C=CC=C[C@@H]2C)C[C@H]1O[C@H]1C[C@H](O)[C@H](O)[C@H](C)O1 | – | 469 nM (active)
CC(=O)[O][Hg][c]1ccccc1 | – | 1680 nM (active)
Cc1ccccc1-n1c(Cn2cnc3c(N)ncnc32)nc2cccc(C)c2c1=O | – | 1480 nM (active)
CCOC(=O)Nc1ccc(NCc2ccc(F)cc2)cc1N | -6.85% (inactive) | –
Clc1ccccc1C(c1ccccc1)(c1ccccc1)n1cccn1 | -4.02% (inactive) | –
CC(C)(O)C=CC(=O)[C@](C)(O)[C@H]1[C@H](O)C[C@]2(C)[C@@H]3CC=C4[C@@H](C=C(O)C(=O)C4(C)C)[C@]3(C)C(=O)C[C@@]12C | – | 187 nM (active)
